{"source": "PubChem BioAssay (NCATS)", "key": {"[1]": {"target": "Cytochrome P450 3A4 (Homo sapiens) (UniProt P08684)", "sequence (P08684 whole entry, looked up)": "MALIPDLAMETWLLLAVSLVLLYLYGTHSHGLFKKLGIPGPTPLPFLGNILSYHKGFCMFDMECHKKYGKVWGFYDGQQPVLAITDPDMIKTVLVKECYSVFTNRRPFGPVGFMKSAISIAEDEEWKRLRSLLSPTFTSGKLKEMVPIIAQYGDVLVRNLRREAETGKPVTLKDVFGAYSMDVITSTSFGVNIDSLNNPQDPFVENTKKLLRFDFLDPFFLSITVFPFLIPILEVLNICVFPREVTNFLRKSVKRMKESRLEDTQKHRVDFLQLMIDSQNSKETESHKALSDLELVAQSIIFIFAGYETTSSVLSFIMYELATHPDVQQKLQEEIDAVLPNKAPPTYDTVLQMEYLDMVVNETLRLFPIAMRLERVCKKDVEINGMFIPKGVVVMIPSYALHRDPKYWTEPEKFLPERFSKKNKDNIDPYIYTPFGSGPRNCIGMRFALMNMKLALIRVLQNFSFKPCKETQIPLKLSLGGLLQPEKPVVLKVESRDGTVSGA", "experiment": "qHTS Assay for Activators of Cytochrome P450 3A4 (AID 885); further: nearly all actives have a fitted effect of over 65% in size", "summary_of_the_method": "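Using 20nM recombinant human CYP3A4 in potassium phosphate (200mM), substrate Luciferin-PPXE at 25uM, luminescent luciferin detection followed a 60-min RT NADPH reaction; data scaled to 57 uM ketoconazole.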"}, "[2]": {"experiment": "Confirmation and Secondary Assay for Modulators of Hemoglobin Beta Chain Splicing at IVS2 654 locus (AID 910);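 further: HeLa cells stably carrying EGFP split by mutant beta-globin IVS2-654 intron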", "summary_of_the_method": "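HeLa cells stably expressing EGFP interrupted by β-globin IVS2-654 intron, seeded overnight in Opti-MEM/2% FCS, then treated 2 days at 37 °C. Restored splicing read as total peak GFP intensity per well by laser scanning cytometry (488 nm excitation, 500–520 nm emission); 500 nM antisense PNA as control.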"}, "[3]": {"experiment": "Confirmation and Secondary Assay for Modulators of Hemoglobin Beta Chain Splicing at IVS2 705 locus (AID 930); further: series mostly up to about 46 µM", "summary_of_the_method": "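HeLa IVS2-705 EGFP reporter cells, 500/well, compound 2 d at 37C; correct splicing yields fluorescent EGFP. Control: 500 nM antisense PNA. Read-out: total peak GFP intensity.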"}, "[4]": {"target": "Cytochrome P450 2C19 (Homo sapiens) (UniProt P33261)", "sequence (P33261 whole entry, looked up)": "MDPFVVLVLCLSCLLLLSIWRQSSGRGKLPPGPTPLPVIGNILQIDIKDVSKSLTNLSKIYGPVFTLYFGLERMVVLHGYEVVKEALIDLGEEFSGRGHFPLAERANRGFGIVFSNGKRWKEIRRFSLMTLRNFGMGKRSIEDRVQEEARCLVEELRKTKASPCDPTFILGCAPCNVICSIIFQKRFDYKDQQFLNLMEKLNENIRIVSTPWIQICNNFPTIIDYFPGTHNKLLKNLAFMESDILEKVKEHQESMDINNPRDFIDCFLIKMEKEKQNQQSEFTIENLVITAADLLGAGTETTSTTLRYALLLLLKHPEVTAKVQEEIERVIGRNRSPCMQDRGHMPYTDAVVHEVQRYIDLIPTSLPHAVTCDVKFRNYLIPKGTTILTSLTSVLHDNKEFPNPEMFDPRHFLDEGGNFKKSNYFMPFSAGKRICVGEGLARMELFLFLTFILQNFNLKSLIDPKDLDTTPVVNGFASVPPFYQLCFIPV", "experiment": "qHTS Assay for Inhibitors and Substrates of Cytochrome P450 2C19 (AID 899); further: nearly all actives have a fitted effect of over 60% in size; further: potency means the concentration at half of the fitted maximal effect", "summary_of_the_method": "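5 nM human CYP2C19 with 10uM Luciferin-H EGE (at KM) in 50mM KPO4, compound preincubated 10 min at 37C, then NADPH regeneration for 60 min at 37C. Luciferin read by luminescence after detection reagent; normalized to 57uM ketoconazole as full inhibition.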"}, "[5]": {"target": "Cytochrome P450 2D6 (Homo sapiens) (UniProt P10635)", "sequence (P10635 whole entry, looked up)": "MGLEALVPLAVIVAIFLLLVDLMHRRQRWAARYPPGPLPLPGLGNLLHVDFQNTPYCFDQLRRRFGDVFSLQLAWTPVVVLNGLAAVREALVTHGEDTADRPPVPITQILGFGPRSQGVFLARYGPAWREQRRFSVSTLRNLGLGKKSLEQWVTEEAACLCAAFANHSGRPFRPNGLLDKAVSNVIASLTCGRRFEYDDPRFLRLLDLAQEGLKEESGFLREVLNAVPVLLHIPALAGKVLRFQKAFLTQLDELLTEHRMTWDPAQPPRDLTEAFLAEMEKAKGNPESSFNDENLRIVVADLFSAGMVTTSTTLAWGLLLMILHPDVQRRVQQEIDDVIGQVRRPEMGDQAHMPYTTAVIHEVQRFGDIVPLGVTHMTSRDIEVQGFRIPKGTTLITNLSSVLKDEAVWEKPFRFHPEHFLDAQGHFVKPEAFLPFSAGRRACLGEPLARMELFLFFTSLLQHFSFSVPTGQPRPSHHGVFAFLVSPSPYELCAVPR", "experiment": "qHTS Assay for Inhibitors and Substrates of Cytochrome P450 2D6 (AID 891); further: nearly all actives have a fitted effect of over 60% in size; further: potency means the concentration at half of the fitted maximal effect", "summary_of_the_method": "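Luminescent read-out of luciferin formed by 5 nM human CYP2D6 demethylating 30 uM Luciferin-ME EGE (Km level) over 60 min at room temperature after NADPH regeneration addition. Data normalized to full inhibition by 1.43 uM quinidine.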"}, "[6]": {"experiment": "qHTS Assay for Identification of Small Molecule Agonists for Hypoxia Response Element Signaling Pathway (AID 914; active means well fitted activation curve with a large enough effect in the signal ratio, with a control signal flat, not every such curve was filed as active; the % refers to the signal ratio)", "conditions": "ME-180 HRE-bla reporter, beta-lactamase ratio, CoCl2, 17 h; hits give high values", "summary_of_the_method": "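HRE-bla ME-180 assay for agonist-like enhancement of an EC50 CoCl2 stimulus: 17 h at 37 degrees Celsius, CCF4 for 2.5 h, ratiometric 460/530 nm signal converted to %Activity and fitted to AC50.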"}}, "note": "A number with no mark means an inactive call. Results filed as inconclusive are left out. A call without a number means that no potency is given here. Calls of active or inactive are those of the source. Unless noted, the call rests on the fitted dose curve; in most records, active means well fitted curve in the direction sought with a large enough effect; inconclusive means small, poorly fitted or top-dose-only effect, or another doubt; inactive means no such curve, though single readings can be large; an effect the other way counts as inactive or inconclusive.", "data": [{"compound": "C=C1C([C@@]2(C)C(OC(C)=O)CC(=O)O[C@@](C)(COC(C)=O)C2CC(=O)OC)C(OC=O)C(OC(=O)C(O)C(C)CC)[C@]2(C)C(c3ccoc3)CC(=O)C12O", "note": "(stereo partly drawn)", "values": [{"measurement": "Potency", "setting": "[1]", "value": "inactive"}, {"measurement": "outcome", "setting": "[2]", "value": "inactive"}, {"measurement": "outcome", "setting": "[3]", "value": "inactive"}]}, {"compound": "CC(C)CO/N=C1/C[C@@H](O)[C@@H](O)[C@@H]2[C@@H]3C(=O)N(Cc4ccc5c(c4)OCO5)C(=O)[C@H]3CC[C@H]12", "values": [{"measurement": "activity change, positive = activation", "setting": "[1]", "value": "-96.6% [at 11.4 µM]"}, {"measurement": "Potency", "setting": "[4]", "value": "3.98 µM (active)"}]}, {"compound": "CC1CCC2C(=O)N3C(CCC(C)[C@H]3c3cccc(N4CCCC4=O)c3)C(=O)N2C1c1cccc(N2CCCC2=O)c1", "note": "(stereo partly drawn)", "values": [{"measurement": "activity change, positive = activation", "setting": "[1]", "value": "-53.3% [at 11.4 µM]"}, {"measurement": "Potency", "setting": "[5]", "value": "inactive"}, {"measurement": "Potency", "setting": "[4]", "value": "inactive"}]}, {"compound": "CC1CC2C(C(O)C[C@]3(C)C2CC[C@]3(O)C(=O)CO)[C@]2(C)C=CC(=O)C=C12", "note": "(stereo partly drawn)", "values": [{"measurement": "Potency", "setting": "[1]", "value": "inactive"}, {"measurement": "outcome", "setting": "[2]", "value": "inactive"}, {"measurement": "outcome", "setting": "[3]", "value": "inactive"}]}, {"compound": "CC/C=C\\CC[C@H](OC(=O)c1ccc(Br)cc1)C1=CCCCC1=O", "values": [{"measurement": "activity change, positive = activation", "setting": "[1]", "value": "-40.7% [at 11.4 µM]"}, {"measurement": "Potency", "setting": "[4]", "value": "2 µM (active)"}]}, {"compound": "CC1(C)CC[C@]2(C(=O)O)C(O)C[C@@]3(C)C(=CCC4[C@@]5(C)CCC(O)C(C)(C)C5CC[C@@]43C)C2C1", "note": "(stereo partly drawn)", "values": [{"measurement": "Potency", "setting": "[1]", "value": "inactive"}, {"measurement": "outcome", "setting": "[2]", "value": "inactive"}, {"measurement": "outcome", "setting": "[3]", "value": "inactive"}]}, {"compound": "CNC1CCC(c2ccc(Cl)c(Cl)c2)c2ccccc21", "note": "(stereo not drawn)", "values": [{"measurement": "Potency", "setting": "[1]", "value": "inactive"}, {"measurement": "outcome", "setting": "[2]", "value": "inactive"}, {"measurement": "outcome", "setting": "[3]", "value": "inactive"}]}, {"compound": "COC(=O)c1c(C)cc(O)cc1O", "values": [{"measurement": "Potency", "setting": "[1]", "value": "inactive"}, {"measurement": "outcome", "setting": "[2]", "value": "inactive"}, {"measurement": "outcome", "setting": "[3]", "value": "inactive"}]}, {"compound": "COC(=O)[C@@H]1CC[C@H](C)[C@@H](c2ccc(C)cc2)N1C(=O)c1ccc(/C=N\\OC[C@@H](O)COCc2ccco2)cc1", "values": [{"measurement": "activity change, positive = activation", "setting": "[1]", "value": "-58.1% [at 11.4 µM]"}, {"measurement": "activation", "setting": "[6]", "value": 9.82, "unit": "%"}]}, {"compound": "OCC1OC(c2ccc3c(c2)OCO3)C=CC1Oc1ccc(C2CCCC2)cc1", "note": "(stereo not drawn)", "values": [{"measurement": "activity change, positive = activation", "setting": "[1]", "value": "-50.7% [at 11.4 µM]"}, {"measurement": "Potency", "setting": "[4]", "value": "inactive"}]}, {"compound": "CCCCCC(=O)O[C@@]1(C(C)=O)CCC2C3CCC4=CC(=O)CC[C@@]4(C)C3CC[C@]21C", "note": "(stereo partly drawn)", "values": [{"measurement": "Potency", "setting": "[1]", "value": "inactive"}, {"measurement": "outcome", "setting": "[2]", "value": "inactive"}, {"measurement": "outcome", "setting": "[3]", "value": "inactive"}]}, {"compound": "CC(C)c1c(O)ccc2c1CCC1C(C)(C)CCC[C@@]21C", "note": "(stereo partly drawn)", "values": [{"measurement": "Potency", "setting": "[1]", "value": "inactive"}, {"measurement": "outcome", "setting": "[2]", "value": "inactive"}, {"measurement": "outcome", "setting": "[3]", "value": "inactive"}]}, {"compound": "COC(=O)[C@@H]1CC[C@H](C)[C@@H](c2ccc(C)cc2)N1C(=O)c1ccc(/C=N\\OC[C@@H]2O[C@H](c3ccccc3)C=C[C@@H]2Oc2ccc(OC)cc2)cc1", "values": [{"measurement": "activity change, positive = activation", "setting": "[1]", "value": "-30% [at 11.4 µM]"}, {"measurement": "Potency", "setting": "[4]", "value": "0.0501 µM (active)"}]}, {"compound": "C/C(CCC(=O)OC[C@@H]1O[C@H](C#Cc2ccccc2)C=C[C@@H]1Oc1ccc(C)cc1)=N/OC[C@@H](C)[C@H](OCc1ccccc1)C(C)C", "values": [{"measurement": "activity change, positive = activation", "setting": "[1]", "value": "-45.8% [at 11.4 µM]"}, {"measurement": "activation", "setting": "[6]", "value": 14.9, "unit": "%"}]}, {"compound": "C#CCCCCCCCCCCCC(O)CC(O)COC(C)=O", "note": "(stereo not drawn)", "values": [{"measurement": "Potency", "setting": "[1]", "value": "inactive"}, {"measurement": "outcome", "setting": "[2]", "value": "inactive"}, {"measurement": "outcome", "setting": "[3]", "value": "inactive"}]}, {"compound": "C=CC(C1=CC(=O)C(OC)=C(OC)C1=O)c1ccccc1", "note": "(stereo not drawn)", "values": [{"measurement": "Potency", "setting": "[1]", "value": "inactive"}, {"measurement": "outcome", "setting": "[2]", "value": "inactive"}, {"measurement": "outcome", "setting": "[3]", "value": "inactive"}]}, {"compound": "CO[C@H]1COC(=O)C/C=C\\[C@@H](C)COC(=O)[C@@H](OCc2ccccc2)/C=C\\[C@@H]1C", "values": [{"measurement": "activity change, positive = activation", "setting": "[1]", "value": "-63.8% [at 11.4 µM]"}, {"measurement": "activation", "setting": "[6]", "value": -3.25, "unit": "%"}]}, {"compound": "CC1CCC2C(=O)OC(CN3C(=O)c4ccccc4C3=O)CN2C1c1ccc(Br)cc1", "note": "(stereo not drawn)", "values": [{"measurement": "activity change, positive = activation", "setting": "[1]", "value": "-55.7% [at 11.4 µM]"}, {"measurement": "Potency", "setting": "[4]", "value": "inactive"}]}, {"compound": "CC1CCC2C(=O)N3C(CCC(C)[C@H]3c3ccccc3Br)C(=O)N2C1c1ccccc1Br", "note": "(stereo partly drawn)", "values": [{"measurement": "activity change, positive = activation", "setting": "[1]", "value": "-55.3% [at 11.4 µM]"}, {"measurement": "Potency", "setting": "[5]", "value": "3.16 µM (active)"}, {"measurement": "Potency", "setting": "[4]", "value": "inactive"}]}, {"compound": "CC1CCC2C(=O)N3C(CCC(C)C3c3ccccc3Br)C(=O)N2C1c1ccc(C#CCN(C)C)cc1", "note": "(stereo not drawn)", "values": [{"measurement": "activity change, positive = activation", "setting": "[1]", "value": "-38.2% [at 11.4 µM]"}, {"measurement": "Potency", "setting": "[5]", "value": "inactive"}, {"measurement": "Potency", "setting": "[4]", "value": "inactive"}]}, {"compound": "CO[C@@H]1COC(=O)C/C=C\\[C@H](C)COC(=O)[C@H](Cc2ccccc2)NC(=O)C/C=C\\[C@H]1C", "values": [{"measurement": "activity change, positive = activation", "setting": "[1]", "value": "-56.6% [at 11.4 µM]"}, {"measurement": "Potency", "setting": "[4]", "value": "2.51 µM (active)"}]}, {"compound": "CC(C)(C)N1C(=O)[C@H]2[C@@H]3[C@H](O)[C@H](O)CC(=O)[C@H]3CC[C@H]2C1=O", "values": [{"measurement": "Potency", "setting": "[4]", "value": "inactive"}]}, {"compound": "C[C@@H](c1ccccc1)N1C(=O)[C@H]2[C@@H]3[C@H](O)C=CC(=O)[C@H]3CC[C@H]2C1=O", "values": [{"measurement": "Potency", "setting": "[4]", "value": "inactive"}]}, {"compound": "COc1ccc(O[C@H]2C=C[C@@H](c3ccccc3)O[C@@H]2CO/N=C(\\C)CCN2CCc3nc(-c4ccccc4)c(-c4ccccc4)cc3C2)cc1", "values": [{"measurement": "Potency", "setting": "[4]", "value": "0.251 µM (active)"}]}, {"compound": "CC(=O)OC[C@@H]1O[C@@H](O/N=C2/C[C@@H](O)[C@@H](O)[C@@H]3[C@@H]4C(=O)N(C(C)(C)C)C(=O)[C@H]4CC[C@H]23)[C@H](OC(C)=O)[C@H](OC(C)=O)[C@@H]1OC(C)=O", "values": [{"measurement": "Potency", "setting": "[4]", "value": "inactive"}]}]}
